The text below walks through data of PubChem BioAssay.

Each structure is given as a SMILES string. Calls of active or inactive are those of the source.

Assay [1] deals with Plasmodium falciparum Sir2 (PF13_0152, Sir2A). In words: Plasmodium falciparum Sir2A binding compounds – biochemical, small-molecule microarray, 635 nm fluorescence, primary screen (AID 1098).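 Note: score merges spot fluorescence intensity with its signal-to-noise ratio.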 As to conditions: fluorescence 635 nm, higher = more signal.
A short description of assay [2]: probe aDKK1 binding to arrayed compounds – biochemical, biotinylated probe, 635/667 nm fluorescence, primary screen (AID 1099).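 Note: score merges 667nm spot fluorescence with signal to noise across triplicate slides.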 As to conditions: small-molecule microarray, higher = more signal.
Assay [3] is described as follows: probe aCHRDL2 binding to arrayed compounds – biochemical, biotinylated probe, 635/667 nm fluorescence, primary screen (AID 1100). As to conditions: small-molecule microarray, higher = more signal.
Assay [4] is described as follows: change in splice reporter luminescence, either direction, cell-based, HEK293, spliceosome inhibition project, primary screen (AID 1101).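 Note: HEK293 cells carrying a splicing-competent luciferase reporter gene; test concentration not given here.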 As to conditions: HEK293 splicing luciferase reporter, 24 h, higher = more signal, called active from +8 up or from −8 down. On the technique in general: A reporter such as luciferase makes a cellular process visible.
For assay [5], the target named is Fibroblast growth factor 10 (Homo sapiens) (UniProt O15520). In words: compounds binding fibroblast growth factor 10 – biochemical, small-molecule microarray, 635 nm fluorescence, primary screen (AID 1102). As to conditions: FGF10 binding, fluorescence 635 nm, higher = more signal.
Fibroblast growth factor 10 (Homo sapiens), sequence (O15520 whole entry, looked up): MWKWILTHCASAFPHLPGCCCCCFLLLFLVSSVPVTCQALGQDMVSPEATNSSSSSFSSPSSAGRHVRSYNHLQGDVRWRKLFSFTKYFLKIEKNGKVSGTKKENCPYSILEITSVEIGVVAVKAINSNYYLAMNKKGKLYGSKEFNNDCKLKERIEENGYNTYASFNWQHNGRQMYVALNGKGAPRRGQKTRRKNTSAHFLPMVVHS
Assay [6] has as its system glycogen synthase kinase-3 (GSK3A per assay name; protocol says GSK3B). In words: compounds binding glycogen synthase kinase-3 – biochemical, small-molecule microarray, 635 nm fluorescence, GSK3A, primary screen (AID 1103). Note: the record names both GSK3A and GSK3B. As to conditions: fluorescence 635 nm, higher = more signal.
In assay [7] the target is Epidermal growth factor receptor (Homo sapiens) (UniProt P00533). In words: compounds binding epidermal growth factor receptor – biochemical, small-molecule microarray, 635 nm fluorescence, primary screen (AID 1104).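 Note: score merges 667 nm emission intensity with spot signal to noise over triplicate slides.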 As to conditions: EGFR binding, higher = more signal.
Epidermal growth factor receptor (Homo sapiens), sequence (P00533 whole entry, looked up): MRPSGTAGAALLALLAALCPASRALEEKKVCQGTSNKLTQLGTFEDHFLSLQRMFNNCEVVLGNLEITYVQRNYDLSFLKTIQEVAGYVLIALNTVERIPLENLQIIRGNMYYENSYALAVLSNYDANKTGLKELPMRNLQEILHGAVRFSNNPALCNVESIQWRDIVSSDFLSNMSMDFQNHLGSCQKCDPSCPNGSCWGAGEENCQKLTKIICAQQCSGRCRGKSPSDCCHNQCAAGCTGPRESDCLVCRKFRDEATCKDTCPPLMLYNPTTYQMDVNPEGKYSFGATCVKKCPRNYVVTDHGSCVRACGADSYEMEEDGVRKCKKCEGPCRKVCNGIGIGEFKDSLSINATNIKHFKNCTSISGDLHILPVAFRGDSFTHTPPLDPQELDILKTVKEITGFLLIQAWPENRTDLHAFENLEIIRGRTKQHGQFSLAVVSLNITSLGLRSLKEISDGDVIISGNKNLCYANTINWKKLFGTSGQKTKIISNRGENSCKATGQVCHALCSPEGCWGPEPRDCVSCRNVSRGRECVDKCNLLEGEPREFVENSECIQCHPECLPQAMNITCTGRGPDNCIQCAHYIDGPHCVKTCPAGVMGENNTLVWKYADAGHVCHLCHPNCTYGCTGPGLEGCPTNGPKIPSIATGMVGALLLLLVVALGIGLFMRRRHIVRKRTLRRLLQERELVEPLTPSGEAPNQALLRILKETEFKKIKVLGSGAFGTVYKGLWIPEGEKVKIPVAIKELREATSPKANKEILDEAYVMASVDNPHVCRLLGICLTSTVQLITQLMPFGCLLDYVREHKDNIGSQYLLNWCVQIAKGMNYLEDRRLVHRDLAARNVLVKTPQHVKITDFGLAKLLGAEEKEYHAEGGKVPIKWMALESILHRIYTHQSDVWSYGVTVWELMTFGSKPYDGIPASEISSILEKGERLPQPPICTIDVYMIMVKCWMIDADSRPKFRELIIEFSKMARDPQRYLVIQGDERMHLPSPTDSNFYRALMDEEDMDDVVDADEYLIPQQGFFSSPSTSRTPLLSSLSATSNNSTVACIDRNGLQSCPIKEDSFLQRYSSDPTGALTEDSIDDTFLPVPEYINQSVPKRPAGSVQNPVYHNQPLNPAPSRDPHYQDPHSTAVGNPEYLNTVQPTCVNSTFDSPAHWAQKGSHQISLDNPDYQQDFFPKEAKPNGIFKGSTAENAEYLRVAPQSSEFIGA
Assay [8] addresses Follistatin-related protein 3 (Homo sapiens) (UniProt O95633). In words: compounds binding follistatin-related protein 3 – biochemical, small-molecule microarray, 635 nm fluorescence, primary screen (AID 1105).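 Note: score merges emission near 667 nm and signal to noise per printed spot across three slides.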 As to conditions: FSTL3 binding, higher = more signal.
In assay [9] the target is Dickkopf-related protein 1 (Homo sapiens) (UniProt O94907). In words: small molecules binding DKK1 protein – biochemical, small-molecule microarray, 635 nm fluorescence scan, primary screen (AID 1106).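 Note: score merges emission near 667 nm with signal to noise over three replicate slides.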 As to conditions: higher = more signal.
Dickkopf-related protein 1 (Homo sapiens), sequence (O94907 whole entry, looked up): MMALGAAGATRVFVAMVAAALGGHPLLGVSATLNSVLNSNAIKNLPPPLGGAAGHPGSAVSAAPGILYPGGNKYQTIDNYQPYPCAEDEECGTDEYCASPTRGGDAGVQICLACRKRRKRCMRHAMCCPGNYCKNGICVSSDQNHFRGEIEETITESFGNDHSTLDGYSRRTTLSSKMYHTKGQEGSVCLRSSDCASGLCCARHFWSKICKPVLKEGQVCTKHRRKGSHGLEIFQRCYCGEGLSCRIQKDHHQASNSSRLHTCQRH
The test system of assay [10] is Inhibin beta A chain (activin A). In words: small molecules binding activin A – biochemical, small-molecule microarray, 635 nm fluorescence scan, primary screen (AID 1107).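 Note: mouse activin A protein probed at 4.33 µg/mL on printed slides; score merges bound-protein fluorescence near 667 nm with spot signal-to-noise.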 As to conditions: INHBA, higher = more signal.
Assay [11] concerns Human papillomavirus type 1a protein E7 (residues 44-93). Kind of assay: small molecules binding HPV E7 44-93 – biochemical, small-molecule microarray, residues 44-93, 635 nm fluorescence, primary screen (AID 1108).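 Note: E7 fragment applied at 1 µg/mL in TBST for 1 h at 4 C; score combines spot fluorescence with its signal to noise ratio.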 As to conditions: fluorescence 635 nm, higher = more signal.
A short description of assay [12]: hepatitis C replication reporter changes, two-sided – Huh7 cells, luciferase reporter, HCV replication inhibitor project, primary screen (AID 1109).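 Note: huh7 hepatoma cells harbouring a luciferase neomycin HCV replicon reporter; luciferase luminescence as measure of HCV replicon replication; test concentration not given here.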 As to conditions: Huh7 HCV replicon luciferase reporter, 48 h; higher = more signal.
Assay [13] addresses Left-right determination factor 2 (Homo sapiens) (UniProt O00292). In words: small molecules binding LEFTY2 protein – biochemical, small-molecule microarray, 635 nm fluorescence scan, primary screen (AID 1110). As to conditions: higher = more signal.
Assay [14] has as its target Calmodulin-1 (Homo sapiens) (UniProt P0DP23). In words: small molecules binding calmodulin-1 with EGTA – biochemical, small-molecule microarray, Cy5-labelled CALM1, profiling panel (AID 1111).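 Note: labelled calmodulin applied in Tris saline Tween buffer holding calcium plus EGTA and DTT.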 As to conditions: Cy5-CALM1 binding fluorescence, higher = more signal.
For assay [15] the target is unchanged. In words: small molecules binding Ca-loaded calmodulin-1 – biochemical, small-molecule microarray, Cy5-labelled CALM1, plus calcium, artefact control for SMM control-protein annotation, profiling panel (AID 1112).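 Note: score merges spot fluorescence with signal to noise from triplicate slides.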 As to conditions: Cy5-CALM1 binding fluorescence, higher = more signal.
Assay [16] in a line: probe aWnt5a binding to arrayed compounds – biochemical, biotinylated probe, 635/667 nm fluorescence, primary screen (AID 1113).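 Note: score merges 667 nm fluorescence intensity with signal-to-noise per printed feature.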 As to conditions: small-molecule microarray, higher = more signal.
Assay [17] is described as follows: probe aShh binding to arrayed compounds – biochemical, biotinylated probe, 635/667 nm fluorescence, primary screen (AID 1114).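 Note: probe is biotin-labelled aShh protein from a stem cell growth factor screen; measures binding of labelled protein to compounds printed on the slide; score merges feature fluorescence at 667 nm with signal-to-noise.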 As to conditions: small-molecule microarray, higher = more signal.
A short description of assay [18]: probe aNog binding to arrayed compounds – biochemical, biotinylated probe, 635/667 nm fluorescence, primary screen (AID 1115).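 Note: probe is biotinylated aNog protein used at 0.15 µg/mL for 1 h at 4 C; z-score combines 667 nm fluorescence of each spot with its signal to noise.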 As to conditions: small-molecule microarray, higher = more signal.
Assay [19] has as its target Torsin-1A-interacting protein 1 (Homo sapiens) (UniProt Q5JTV8). In words: compound microarray binding of lysate hLAP1 – cell lysate, small-molecule microarray, COS7 lysate, 635/667 nm fluorescence, primary screen (AID 1116). As to conditions: 635 nm fluorescence, higher = more signal.
In assay [20] the target is Alpha-bungarotoxin (Bungarus multicinctus) (UniProt P60615). Kind of assay: compounds binding labelled alpha-BTX control protein – biochemical, small-molecule microarray, Alexa647 label, 635/667 nm fluorescence, artefact control for SMM control protein annotation, profiling panel (AID 1117). As to conditions: alpha-BTX-A647 binding fluorescence, higher = more signal.
Alpha-bungarotoxin (Bungarus multicinctus), sequence (P60615 whole entry, looked up): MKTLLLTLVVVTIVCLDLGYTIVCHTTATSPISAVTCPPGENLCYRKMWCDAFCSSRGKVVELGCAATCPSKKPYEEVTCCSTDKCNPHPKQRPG

Left-right determination factor 2 (Homo sapiens), sequence (O00292 whole entry, looked up): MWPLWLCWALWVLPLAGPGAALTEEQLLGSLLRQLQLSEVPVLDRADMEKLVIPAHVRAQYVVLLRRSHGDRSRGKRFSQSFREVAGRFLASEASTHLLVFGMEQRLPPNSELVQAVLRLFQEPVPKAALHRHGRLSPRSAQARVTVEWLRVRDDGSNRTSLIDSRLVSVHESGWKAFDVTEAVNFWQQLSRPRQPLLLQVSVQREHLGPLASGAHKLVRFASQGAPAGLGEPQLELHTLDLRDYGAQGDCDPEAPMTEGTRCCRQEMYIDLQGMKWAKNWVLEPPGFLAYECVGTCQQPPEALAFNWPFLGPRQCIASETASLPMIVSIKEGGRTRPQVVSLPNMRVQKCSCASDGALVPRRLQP
Torsin-1A-interacting protein 1 (Homo sapiens), sequence (Q5JTV8 whole entry, looked up): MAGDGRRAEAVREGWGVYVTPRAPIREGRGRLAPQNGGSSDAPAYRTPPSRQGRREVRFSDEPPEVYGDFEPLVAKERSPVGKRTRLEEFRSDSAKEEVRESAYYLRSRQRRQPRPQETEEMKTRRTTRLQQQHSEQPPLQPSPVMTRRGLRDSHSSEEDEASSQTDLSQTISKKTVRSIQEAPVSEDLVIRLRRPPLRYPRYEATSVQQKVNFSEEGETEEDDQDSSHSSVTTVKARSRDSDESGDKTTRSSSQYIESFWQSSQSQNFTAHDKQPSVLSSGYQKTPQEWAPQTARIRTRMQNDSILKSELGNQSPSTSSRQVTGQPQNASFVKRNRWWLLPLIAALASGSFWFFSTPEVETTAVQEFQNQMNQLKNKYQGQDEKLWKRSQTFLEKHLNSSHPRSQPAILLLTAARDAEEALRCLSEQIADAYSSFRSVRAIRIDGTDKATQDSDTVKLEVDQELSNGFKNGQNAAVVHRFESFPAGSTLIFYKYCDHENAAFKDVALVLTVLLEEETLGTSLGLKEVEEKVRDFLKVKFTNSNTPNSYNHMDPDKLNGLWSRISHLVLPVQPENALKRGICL
Follistatin-related protein 3 (Homo sapiens), sequence (O95633 whole entry, looked up): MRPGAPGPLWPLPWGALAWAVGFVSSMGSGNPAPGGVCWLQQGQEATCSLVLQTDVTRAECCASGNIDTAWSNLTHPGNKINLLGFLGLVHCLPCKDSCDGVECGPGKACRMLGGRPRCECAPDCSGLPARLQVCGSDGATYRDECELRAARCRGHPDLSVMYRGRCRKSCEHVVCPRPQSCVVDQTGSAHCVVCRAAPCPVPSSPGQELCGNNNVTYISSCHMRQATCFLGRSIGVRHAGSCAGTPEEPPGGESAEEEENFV

Consider `C=C(C(=O)CC[C@@H](OC(C)=O)c1ccc(OCCO)cc1)C(C)C`, for which the composite z-score was 0.167 in assay [1]; -0.0523 in [2]; 0.104 in assay [3]; 1.57 in [5]; -0.117 in assay [6]; -0.544 in assay [7]. The composite z-score in [8] is -0.152; in assay [9], -0.207; in assay [10], 0.815; in assay [11] it was 0.522; in [13], -0.384; in assay [14] it was -0.43. Also, the composite z-score in assay [15] is -0.908; in [16] it was 0.117; in assay [17], -0.0866; in assay [18], 0.365; in assay [19], 0.159; in assay [20], 0.227. Besides, the z-score was 1.02 (inactive) in assay [4] and -1.88 in assay [12].

For the compound `O=C(NCc1ccccc1)[C@@H]1c2ccccc2C(=O)N(C2CCCCC2)[C@H]1c1ccc(CO)cc1`, the composite z-score was 0.88 in assay [1]; -0.709 in assay [2]; 0.0028 in [3]; 0.686 in assay [5]; 0.0662 in [6]; -0.241 in [7]. Further, the composite z-score is 0.707 in assay [8]; -0.327 in assay [9]; -0.224 in [10]; 1.47 in [11]; -0.379 in [13]; -0.576 in assay [14]. Also, the composite z-score in assay [15] is -0.545; in [16] it was -0.104; in assay [17], -0.247; in [18] it was -0.282; in assay [19], 0.089; in assay [20], -0.09. In addition, the z-score was 0.365 (inactive) in [4] and -0.166 in [12].

For the compound `CC(C)CNC(=O)[C@@]1(C)c2ccccc2C(=O)N(C(C)C)[C@H]1c1ccc(CO)cc1`, the composite z-score in [1] is 1.09; in [2] it was 0.0084; in assay [3], 0.567; in assay [5], -1.42; in assay [6] it was -1.29; in assay [7], -0.741. In addition, the composite z-score in assay [8] was -0.542; in [9] it was -0.854; in assay [10], 1.26; in [11] it was -1.4; in [13], -0.243; in assay [14] it was -0.489. Further, the composite z-score in assay [15] is -0.577; in assay [16] it was -0.191; in assay [17], -0.375; in assay [18] it was -0.524; in assay [19], -0.181; in assay [20], -0.018. Further, the z-score in [4] is -0.0251 (inactive); in [12] it was -1.13.

On to `O=C1O[C@@H](c2ccccc2)[C@@H](c2ccccc2)N2[C@@H](c3ccc(O)cc3)[C@]3(C(=O)Nc4ccc(C#CCCO)cc43)[C@@H](C(=O)O)[C@H]12`, for which the composite z-score in assay [1] is 1.67; in assay [2], 2.56; in assay [3], 1.64; in assay [5], 0.472; in [6], -0.2; in assay [7] it was 0.363. Further, the composite z-score in assay [8] is 1.13; in [9], -0.107; in [10] it was 1.76; in assay [11], 0.449; in assay [13], -0.233; in assay [14], 2.19. Further, the composite z-score in [15] turned out to be 0.933; in [16], 0.485; in assay [17], 0.86; in assay [18], 2.63; in assay [19] it was 1.66; in [20] it was 2.14. Further, the z-score was -0.545 (inactive) in assay [4] and 0.386 in assay [12].

As to `COCCOC(=O)N1C(=O)[C@@]2(c3cc(C#Cc4ccc(OC)cc4)ccc31)[C@H](c1ccc(O)cc1)N1[C@H](c3ccccc3)[C@H](c3ccccc3)OC(=O)[C@H]1[C@@H]2C(=O)N1CCN(c2ncccn2)CC1`, the composite z-score in assay [1] was 0.408; in assay [2], -0.544; in [3], 0.245; in [5] it was 0.735; in assay [6] it was -0.0597; in [7], 0.375. Moreover, the composite z-score in assay [8] is 0.85; in assay [9], 0.355; in [10] it was 0.349; in assay [11], 1.37; in assay [13] it was 0.224; in [14], 0.966. Besides, the composite z-score was 0.361 in assay [15]; -0.0846 in [16]; -0.441 in assay [17]; -0.124 in assay [18]; 0.596 in assay [19]; 0.829 in [20]. In addition, the z-score in [4] was 0.477 (inactive); in assay [12] it was -1.05.
